# Source: PubChem BioAssay
# In the library only some 5.7% were active in any assay of this set; here they are far more common.
# DAX1 inh-1 = inhibits human nuclear receptor DAX1. 340,000 tested, 0.99% active. P51843. inhibition, % at 6.75 µM. HEK293 Gal4-DAX1 luciferase reporter, luminescence;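 active = inhibition above the mean over all tested compounds plus 3 SD, cut at about 4.2% in these data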;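 note: inhibition shows as a rise in luminescence from relieved DAX1 repression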
# hcDAF-12 act = activates DAF-12 receptor from parasite H. contortus | HEK293 hcDAF-12 lit1-tk-luc reporter, luminescence; 0% DMSO, 100% Δ7-dafachronic acid | activation, % at 6.8 µM | 370,000 tested, 1.4% active | AID 652067;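 active = activation above the mean of all tested compounds plus 3 SD, cut at about 5.5% in these data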
# hgDAF12 agonist = hgDAF-12 agonism, primary luciferase screen; AID 687014; activation, % at 6.8 µM; HEK293 GAL4-hgDAF12 UAS-luciferase reporter, agonist luminescence; normalized to butyrate control; 370,000 tested, 1.8% active;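 active = activation above a cutoff set at the mean of all screened compounds plus 3 SD, cut at about 10% in these data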
# ssDAF12 agonist = activates DAF-12 receptor from parasite S. stercoralis | 370,000 tested, 1% active | HEK293 ssDAF-12/GRIP1 lit1-tk-luc reporter, luminescence; % of 3 µM dafachronic acid response | AID 652126 | activation, % at 6.8 µM;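 active = activation above the mean over all tested compounds plus 3 SD, cut at about 0.9% in these data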
# DAX1 inh-2 = inhibitors of DAX1 repression of SF-1 activated StAR promoter. HEK293T StAR-luciferase reporter, SF-1/DAX-1 repression relief. inhibition, % at 6.8 µM. 370,000 tested, 1.1% active. AID 652010;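 active = inhibition above the mean over all tested compounds plus 3 SD, cut at about 3.6% in these data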;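 note: higher inhibition means more luminescence from relief of DAX-1 repression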
# AHR activator = activates the human aryl hydrocarbon receptor; AID 2796; 320,000 tested, 2.5% active; AHR-responsive luciferase reporter cells, luminescence; activation, % at 5 µM; P35869; in the data active = activation above about 47%
# hgDAF12 ag = confirmation of H. glycines DAF-12 agonists; 3,300 tested, 80% active; shares compounds with hgDAF12 agonist; activation, % at 6.8 µM; HEK293 GAL4-hgDAF12 luciferase reporter, agonist mode; percent of butyrate response;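 active = mean activation over triplicate wells above the hit cutoff derived from the earlier primary screen, cut at about 11% in these data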
# LXR ag 2 = activates human LXR-beta, counter-screen for DAF-12 agonists; HEK293 Gal4-LXR luciferase reporter, 24 h; 3,300 tested, under 10 active; AID 743051; activation, % at 6.8 µM; shares compounds with hgDAF12 agonist;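 active = mean activation of the triplicate above a set limit carried over from the primary screen, none filed active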
# Target sequence (P55055 whole entry, looked up, the tested form may be a part): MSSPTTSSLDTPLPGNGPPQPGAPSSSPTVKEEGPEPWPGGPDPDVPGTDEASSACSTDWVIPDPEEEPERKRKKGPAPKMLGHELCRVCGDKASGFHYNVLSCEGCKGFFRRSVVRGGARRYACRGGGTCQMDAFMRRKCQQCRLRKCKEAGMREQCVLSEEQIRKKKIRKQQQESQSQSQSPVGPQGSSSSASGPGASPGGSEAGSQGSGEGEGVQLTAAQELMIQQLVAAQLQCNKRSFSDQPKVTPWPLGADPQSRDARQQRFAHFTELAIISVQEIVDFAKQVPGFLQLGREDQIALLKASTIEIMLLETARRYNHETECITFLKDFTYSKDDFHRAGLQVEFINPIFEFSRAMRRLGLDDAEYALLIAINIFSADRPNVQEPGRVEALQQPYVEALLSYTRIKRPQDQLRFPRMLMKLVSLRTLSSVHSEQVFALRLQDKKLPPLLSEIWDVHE
# Numbers stand for hits; 0 = inactive; - = not tested or not shown.
SMILES,DAX1 inh-1,hcDAF-12 act,hgDAF12 agonist,ssDAF12 agonist,DAX1 inh-2,AHR activator,hgDAF12 ag,LXR ag 2
c1ccc(-c2c[nH]c3cccc(C4CCCCC4)c23)cc1,-,0,0,0,0,-,-,-
COC(=O)[C@]12C[C@H](CC(=O)N3CCSCC3)C(=O)N(Cc3ccccc3)C1=C[C@H](C1CCCC1)O[C@@H]2C,-,0,0,0,0,-,-,-
CCc1ccc2c(c1)[C@H]1OCC[C@H]1[C@@H](c1cccs1)N2,0,0,14,0,0,78,11,0
Cc1sc(NC(=O)c2ccccc2)c(C#N)c1-c1ccccc1,0,0,16,0,0,0,12,0
COc1ccc(OC)c(S(=O)(=O)N2CCCC(c3noc(-c4ccc(C)cc4)n3)C2)c1 (stereo not drawn),-,0,0,0,0,-,-,-
Cc1cc(N=Nc2c(O)c3ccccc3[nH]c2=O)ccc1N=Nc1ccc(C(=O)N(C)C)cc1,0,0,0,0,0,-,-,-
CCOC(=O)C1C(c2cccs2)NC(=O)NC1(O)C(F)(F)F (stereo not drawn),0,0,24,0,0,0,0,0
CC(C)(C)CC(=O)Nc1nnc(CCc2ccccc2)s1,0,0,0,0,0,0,-,-
CC(=O)Nc1cccc(-c2csc(Nc3ncccn3)n2)c1,-,0,19,1.1,0,-,16,0
COc1ccc(-c2c(C)nc3c(-c4ccccn4)cnn3c2N)cc1,0,0,14,0,0,-,11,0
COc1ccc(C)cc1NC(=O)c1cccc(C(=O)Nc2cc(C)ccc2OC)c1,0,0,0,0,0,0,-,-
CS(=O)(=O)c1ccc2nc(NC(=O)Nc3ccccc3F)sc2c1,7.3,0,15,0,0,0,27,0
Cc1ccccc1/C=C\c1nc2ccccc2c(=O)[nH]1,0,0,15,1.3,0,0,20,0
Cn1c(=O)[nH]c(N)c(Br)c1=O,0,0,0,0,0,-,-,-
CN(C)c1ccc(/C=C2\CCCc3c2nc2ccccc2c3C(=O)O)cc1,0,5.7,13,1.6,0,0,13,0
Cn1cc(SCC(=O)Nc2nccs2)c2ccccc21,0,0,20,0,4.4,0,14,0
COc1ccc(CCNC(=O)Nc2ccccc2[N+](=O)[O-])cc1,-,0,16,0,0,0,0,0
C/C(CC(=O)Nc1cc(C)ccn1)=N\NC(=O)c1cccc(F)c1,0,0,0,0,0,0,-,-
C/C(=N\NC(=O)COc1ccccc1[N+](=O)[O-])c1cccs1,0,0,15,0,0,57,11,0
COc1ccc(C2(C)NC(=O)N(CC(=O)Nc3ccc(-c4nc5ccc(C)cc5s4)cc3)C2=O)cc1 (stereo not drawn),-,0,19,0,0,0,11,0
CCNC(=S)Nc1ccc(-c2nc3ccccc3[nH]2)cc1,0,0,14,0,4.4,0,17,0
Nc1[nH]c(C(=O)c2ccccc2)c(-c2ccccc2C(F)(F)F)c1C(=O)NCc1ccc(F)cc1,-,0,0,0,0,-,-,-
COc1ccc(N2C(=O)c3ccccc3NC23CCCC3)cc1,0,0,14,0,4.5,0,0,0
O=C(CN1c2cccc3cccc(c23)S1(=O)=O)NC1CCCCC1,0,0,0,0,0,0,-,-
O=C(N/N=C/c1ccco1)c1cc(-c2ccc3ccccc3c2)n[nH]1,0,0,15,0,0,0,0,0
SMILES,DAX1 inh-1,hcDAF-12 act,hgDAF12 agonist,ssDAF12 agonist,DAX1 inh-2,AHR activator,hgDAF12 ag,LXR ag 2
O=[N+]([O-])c1ccc(NN=Cc2ccc3c(c2)OCO3)nc1,7.2,0,15,0,0,-,17,0
CCN(CC)S(=O)(=O)c1cccc(NC(=O)CN(C)Cc2cccc(OC)c2)c1,0,0,0,0,0,0,-,-
COc1cccc(NC(=O)COc2coc(CN3CCc4ccccc4C3)cc2=O)c1,0,0,0,0,0,0,-,-
COc1ccc(-c2ccc(SCC(=O)c3cccs3)nn2)cc1,0,0,0,0,0,0,-,-
COc1ccc(C2NC(=O)NC(C)=C2C(=O)OC2CCC(C)CC2)cc1 (stereo not drawn),0,0,0,0,0,-,-,-
O=C(Nc1ccc2ccccc2n1)C1CCCCC1,-,0,15,0,0,0,16,0
Cc1nc(C(C)NC(=O)c2cc(COc3ccc(C)c(C)c3)on2)c(C)s1 (stereo not drawn),0,0,13,0,0,0,14,0
O=C1C(Cl)=C(N2CCCCCC2)C(=O)N1c1ccc(Cl)cc1,0,0,0,0,0,0,-,-
Cc1cc(Cl)ccc1NC(=O)c1ccc2c(c1)OCO2,0,0,0,0,0,0,-,-
Cc1cccnc1NC(=O)c1ccc(Br)o1,0,0,0,0,0,0,-,-
C=C1[C@@H](O)[C@H](CC(C)C)N(Cc2ccccc2Br)S1(=O)=O,0,0,0,0,0,-,-,-
CC(=O)NCCC(=O)N(Cc1ccccc1)c1nc2c(C)cccc2s1,0,0,0,0,0,0,-,-
Cc1ccc(C)c(NC(=O)c2cc(-c3ccc(Cl)cc3)nc3ccccc23)c1,-,0,15,0,0,-,0,0
CCN(CC)S(=O)(=O)c1cccc(C(=O)NCCCn2ccnc2)c1,0,0,0,0,0,0,-,-
Cc1ccc(C(=O)N2CCC3CC2c2cc(-c4ccc5c(c4)OCO5)ccc23)cc1 (stereo not drawn),0,0,0,0,0,-,-,-
CC(C)CN=CC1=C(O)c2ccccc2C1=O,0,0,0,0,0,0,-,-
COc1ccc(Br)cc1CNC(=O)CCc1nc(-c2ccccc2F)no1,0,0,0,0,0,0,-,-
O=C(Nc1ccc2c(c1)CCCN2C(=O)c1ccccc1)c1ccccc1,0,0,0,0,0,0,-,-
CCO[C@H]1OC(C(=O)NC2CC2)=C[C@@H](C2CCCCC2)[C@@H]1CCCO,0,0,0,0,0,0,-,-
COc1ccc(C(=O)O/N=C(\N)c2ccccc2)cc1OC,5.9,0,17,0,0,0,12,0
COc1nc(-c2ccccc2)nnc1-c1ccccc1,0,15,15,1.3,0,-,20,0
COc1cc(/C=C2\C(=N)N3N=C(S(C)(=O)=O)SC3=NC2=O)ccc1OS(=O)(=O)c1ccc(C)cc1,0,0,0,0,0,0,-,-
Cc1ccc(NC(CC(=O)c2ccccc2)C(=O)O)cc1Cl (stereo not drawn),5.4,5.6,16,0,4.2,0,27,0
Cc1nc2c(ccc3nc(NC(=O)C4CC4)sc32)s1,0,0,15,0,0,0,12,0
CCC(C)(C)C1CCc2[nH]nc(C(=O)NCc3ccc(OC)cc3)c2C1 (stereo not drawn),0,0,0,0,0,0,-,-
CCCCCN(C(=O)CCC(=O)OCC(=O)N(C)C1CCCCC1)c1c(N)n(CCCC)c(=O)[nH]c1=O,0,0,14,0,0,0,0,0
N#Cc1ccccc1NC(=O)CSC1=Nc2ccccc2C2CC=NN12 (stereo not drawn),0,0,0,0,0,0,-,-
